IL-2 act: IL-2 activation. IL-2 activation reporter assay, cell-based qHTS; stimulated with anti-CD3/CD4/CD28 beads; in transgenic mouse T cells. hit rate 0.065% among 360,000. AID 652025. activation, % (series mostly up to about 46 µM); in the data active = activation above about 50%; inconclusive = mostly about 30% to 49%
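Quantitative HTS in unstimulated transgenic mouse T cells, with memory T cells as non-tolerant control and PMA/ionomycin as tolerance-bypass control. Compound pretreatment lasted 60 minutes before 18 h bead stimulation; EGFP/DsRed fluorescence read.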
ClpP mod: qHTS Assay for Activators of ClpP. purified B. subtilis ClpP, FRET peptide cleavage, 20 min. ATP-dependent Clp protease proteolytic subunit (Bacillus subtilis (strain 168)), P80244. Potency, µM (doses to about 57.5 µM). hit rate 1.9% among 340,000. AID 651965, 2013; active = well fitted falling curve with a large enough effect; inconclusive = small, poorly fitted or top-dose-only effect; inactive = no such curve, though single readings can be large or run the other way; also: the source files actives as falling curves though it sought activators and does not explain the sign; nearly all actives have a fitted effect of over 65% in size
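Buffer: 100 mM Tris/HCl pH8, 100 mM KCl, 0.05% low protease BSA, 2.5% glycerol, 0.01% Tween-20. ClpP 10 microg/mL final; 20 min RT; delta FRET normalized to ADEP and DMSO controls.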
PKM2 act: activators of human pyruvate kinase M2 | purified PKM2, Kinase-Glo ATP luminescence, activation; response scale: 0% is enzyme alone, no compound | AID 1631 | hit rate 0.34% among 260,000 | Potency, µM (top dose mostly 57.5 µM), most hits filed as activators | P14618; also: nearly all actives have a fitted effect of over 55% in size
Target sequence (P14618 whole entry, looked up): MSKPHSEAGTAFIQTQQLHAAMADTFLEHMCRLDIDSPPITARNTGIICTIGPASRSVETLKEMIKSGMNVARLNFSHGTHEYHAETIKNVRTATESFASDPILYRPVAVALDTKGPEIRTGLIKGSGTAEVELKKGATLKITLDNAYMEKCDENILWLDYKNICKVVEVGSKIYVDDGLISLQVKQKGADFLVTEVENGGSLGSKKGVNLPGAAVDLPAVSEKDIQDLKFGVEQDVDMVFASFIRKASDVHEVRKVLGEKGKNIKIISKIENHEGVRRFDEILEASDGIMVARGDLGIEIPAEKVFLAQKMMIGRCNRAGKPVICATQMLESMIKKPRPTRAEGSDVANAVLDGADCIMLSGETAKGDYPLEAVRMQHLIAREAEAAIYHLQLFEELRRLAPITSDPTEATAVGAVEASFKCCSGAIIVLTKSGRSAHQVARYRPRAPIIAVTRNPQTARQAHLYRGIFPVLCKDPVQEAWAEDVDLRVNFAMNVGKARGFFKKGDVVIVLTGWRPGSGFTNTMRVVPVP
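Purified hPK-M2 (>95%) run at intermediate activity with 0.1 mM ADP and 0.5 mM PEP in 50 mM imidazole pH 7.2, KCl, MgCl2; 1 h room temperature. ATP formed read by Kinase-Glo luminescence; normalized to uninhibited and no-enzyme controls.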
NPSR antag: neuropeptide S receptor (human) antagonism, cAMP. CHO-NPSR cells, cAMP TR-FRET, antagonist mode. Potency, µM (top dose mostly 38.3 µM), usual class: inhibitors. hit rate 1% among 220,000; also: nearly all actives have a fitted effect of over 50% in size
Numbers stand for hits; n = inactive; u = inconclusive; x = no result given; [ ] = remark or other dose. An excerpt weighted towards active compounds, which were near 2% of everything screened. Unless noted, calls follow the shape of the dose curve; as a rule, active = well fitted curve in the direction sought with a large enough effect; inconclusive = small, poorly fitted or top-dose-only effect, or another doubt; inactive = no such curve, though single readings can be large; an effect the other way counts as inactive or inconclusive.

SMILES | IL-2 act | ClpP mod | PKM2 act | NPSR antag
NCCCNC(=O)c1cc2ccccc2[nH]1 | n | 25µM | n | n[7.67 µM]
Cn1nccc1C(=O)N1CCCC(C(=O)c2ccc(C(F)(F)F)cc2)C1 (stereo unspecified) | n | n | n[0.46 µM] | x
NC(=O)c1ccccc1NS(=O)(=O)Cc1ccc(Cl)cc1 | n | 22µM | n | n
O=c1[nH]c(N/N=C/c2cc3c(cc2[N+](=O)[O-])OCO3)nc2ccccc12 | n | n | 39.8µM | n
Cc1ccc(S(=O)(=O)NC(=O)N2CCCC2)cc1 | n | n | x | x
CC(C)(C)OC(=O)NCCCCCc1nnc(SCC(=O)Nc2cccc(Cl)c2)o1 | n | n | 25.1µM | n
CN1CCc2c(sc3nc(SCC(N)=O)n(-c4ccccc4)c(=O)c23)C1 | n | 28.2µM | n | n
COc1cc2c(cc1NC(=S)Nc1cccc(C(F)(F)F)c1)oc1ccccc12 | n | 31.6µM | n | n
Cc1ccccc1-n1c(=O)cc(N2CC(C)OC(C)C2)[nH]c1=O (stereo unspecified) | n | n | n | n
O=C(COc1ccccc1[N+](=O)[O-])Nc1cccc(S(=O)(=O)NC2=NCCCCC2)c1 | n | n | x | x
c1csc(-c2nc3c4ccccc4c4ccccc4c3[nH]2)c1 | n | 39.8µM | n | n
CCOc1cc(CN2CCOCC2)cc(C(C)=O)c1 | n | n | n | n
Cc1cccc2cc(C#N)c(NCCNC(=O)NC3CCCCC3)nc12 | n | u | n | n
Cc1ccc(S(=O)(=O)NC(CC(=O)NC2CCCC2)c2ccco2)cc1 (stereo unspecified) | n | 28µM | n | n
c1ccc(-n2nc3c(ccc4cnnc43)[nH]2)cc1 | n | 11µM | n | n
C/C=C/c1ccc(OCC(=O)Nc2cc(Cl)ccc2-n2cncn2)c(OC)c1 | n | n | x | x
CCc1ccc(OCC(=O)Nc2ccc(-c3cc4ccccc4oc3=O)c(OC)c2)cc1 | n | 35µM | n | n
COc1ccc(S(=O)(=O)N2CCN(C(=O)CNC(=O)c3ccc4c(c3)OCO4)CC2)cc1 | n | 28µM | x | x
CCCCN(CCCC)CCCNC(=O)c1cc(-c2ccc(Cl)s2)nc2ccccc12 | x | 35.5µM | x | x
CC1=CN2C(=N)/C(=C/c3ccc([N+](=O)[O-])o3)C(=O)N=C2S1 | n | n | n | 12.6µM
COc1ccc(S(=O)(=O)N2CCN(C(=S)Nc3ccc(S(N)(=O)=O)cc3)CC2)cc1 | n | 17.8µM | n | x
O=C(NNC1=C(C(=O)C(F)(F)F)CCC1)c1ccccc1O | n | n | n | n
Cc1cc(NC(=O)NC(=O)c2ccccc2NC(=O)CN(C)C)ccc1Oc1ncc(Br)cn1 | n | n | x | x
CCOC(=O)c1cc(-c2ccc([N+](=O)[O-])cc2)nc2c1c(=O)[nH]c(=O)n2Cc1ccccc1 | n | x | x | x
CC(C)(C)n1nnnc1CN(Cc1ccco1)Cc1cc2cc3c(cc2[nH]c1=O)OCO3 | n | 28µM | n | n
SMILES | IL-2 act | ClpP mod | PKM2 act | NPSR antag
CCC(C(=O)NCc1cccc(C)c1)n1nc(C)c2c(C)n(-c3ccccc3)nc2c1=O (stereo unspecified) | n | n | x | x
COc1cccc(-c2nc(-c3ccc(-c4ccccc4)nc3OC)no2)c1 | x | 25µM | x | x
CC(C)Nc1nc(NCCOc2ccccc2Cl)c2sc(-c3ccccc3)cc2n1 | n | 25µM | x | x
O=S(=O)(c1ccccc1)N1CCN(S(=O)(=O)c2ccccc2)CC1 | x | n | x | x
CCOc1ccc(C2C=C(c3cccc(OC)c3)Nc3nnnn32)cc1 (stereo unspecified) | x | n | x | x
CS(=O)(=O)N(CC(=O)N1CCc2ccccc2C1)Cc1ccccc1 | n | n | n | n
CCOC(=O)c1c(-c2ccccc2)csc1NC(=O)CSc1ccccc1 | n | n | n | n
COc1ccc(-n2c(=O)/c(=C\c3cccs3)s/c2=C(/C#N)C(=O)N2CCN(C)CC2)cc1 | n | 31.6µM | n | n
CCN1CCN(C(=O)Cn2ncc3c4ccccc4n(Cc4ccccc4F)c3c2=O)CC1 | x | n | x | x
Cc1cc(N)ccc1-n1c(C)ccc1C | n | 32µM | n | n
Cc1cccc(-n2nnnc2S(C)(=O)=O)c1 | x | n | x | x
C[C@H]1CN([C@@H](C)CO)C(=O)CCCn2cc(nn2)CO[C@@H]1CN(C)C(=O)Nc1ccc(C(C)(C)C)cc1 | n | n | x | x
CCC(=O)c1cc(Br)ccc1OCC(=O)N1CCN(S(=O)(=O)c2ccccc2)CC1 | n | n | x | x
O=C(OCc1nc2ccccc2s1)C1CCN(S(=O)(=O)c2cccs2)CC1 | n | n | 8.9µM | n
COc1ccc(-c2c(-c3ccsc3)oc(=O)c3cc(OC)c(OC)cc23)cc1 | n | u | x | x
CN1CCN(C(=O)c2ccc(-c3ccccc3)cc2)CC1 | n | 32µM | n[11.5 µM] | x
CCc1ccc(OCCNC(=O)c2ccccc2SCc2ccccc2)cc1 | n | 28µM | n | n
O=CN/C=C/c1cc(O)ccc1O | n | 22µM | n | n
COc1ccc(-c2c3c(nc4sc5c(=O)[nH]c(C)nc5c24)CCC3)cc1 | n | 28.2µM | n | n
CN(C)CCNC(C(=O)Nc1cc(Cl)cc(Cl)c1)c1ccccc1 (stereo unspecified) | n | x | n | n
CCN(CC)S(=O)(=O)c1ccc(C(=O)Nc2nc3c(Cl)cc(Cl)cc3s2)cc1 | x | n | x | x
CN(C)c1ccc(CNC(=O)Cn2c(-c3cccs3)cc3cc(Cl)ccc32)cc1 | x | 25.1µM | x | x
CCOC(=O)C1(Cc2cccc(Cl)c2)CCCN(C(=O)c2cc(C)[nH]n2)C1 (stereo unspecified) | n | 28.2µM | n | x
COc1ccccc1NC1=C(C)C(=O)CC1 | n | n | n | n
COCCCNC(=O)CC(NS(=O)(=O)c1ccc(Cl)cc1)c1ccco1 (stereo unspecified) | n | n | n | n
SMILES | IL-2 act | ClpP mod | PKM2 act | NPSR antag
COC(=O)CSc1nc2sc3c(c2c(=O)n1-c1ccccc1)CCN(C)C3 | n | 17.8µM | n | u
Cc1ccc(S(=O)(=O)N2C[C@H]3N(C(=O)OC(C)C)N(C(=O)OC(C)C)C[C@H](OC(=O)NC4CCCC4)[C@@]3(O)C2)cc1 | n | n | x | x
CCC(C)(C)n1nnnc1CN(Cc1ccco1)Cc1cc2cc3c(cc2[nH]c1=O)OCO3 | n | 32µM | n | n
N#Cc1nc(-c2ccccc2Cl)oc1N1CCOCC1 | n | 8.9µM | n | n
Cc1cc(C)n2nc(C(=O)NCc3ccccc3)nc2n1 | n | n | n | n
O=C(/C(=C/O)N=Nc1ccccc1)c1cccs1 | n | x | n | 10µM
COCCNC(=O)Cn1c(-c2cccs2)cc2cc(Cl)ccc21 | x | 28.2µM | x | x
O=C(O)CNS(=O)(=O)c1ccc2c(c1)C(=O)c1cc(S(=O)(=O)NCC(=O)O)ccc1-2 | n | n | n[11.5 µM] | x
CCC(C(=O)NCc1ccco1)N(C(=O)CNS(=O)(=O)c1ccc(C)cc1)c1ccccc1OC (stereo unspecified) | n | 32µM | n | n
O=C(CNC(=O)c1ccccc1F)OCc1nc2ccccc2s1 | n | n | n | n
Cc1cc(C)n(C(=O)c2cccc([N+](=O)[O-])c2C)n1 | n | n | n[11.5 µM] | x
COc1cc(NC(=O)CSc2nnc3c(n2)[nH]c2ccc(OC)cc23)cc(OC)c1 | x | n | x | x

Source: PubChem BioAssay (National Center for Advancing Translational Sciences (NCATS))
